# Measured values: the supplement of paper PMC10646978
# ± gives the standard deviation.
# Assays:
# Conditions in all cases: modulator concentration 10 µM
# [1] = test system: RAW-Dual (murine macrophage reporter line); assay: NF-kB reporter (SEAP) activity fold change vs agonist alone; higher = enhanced NF-kB activity
# Outline: (§1)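 RAW-Dual murine macrophage reporter cells were plated at 50 000 per well in 384-well plates, pin-transferred compound to 10 μM final, and pre-incubated for 1 hour at 37 °C before a PRR agonist was added and the cells incubated overnight. NF-κB activity was read from supernatant SEAP with QUANTI-Blue at 620 nm absorbance, and IRF activity from Lucia luciferase with QUANTI-Luc by luminescence. Each signal was expressed as fold change by dividing by the mean agonist-only control on the same plate. Two replicate plates were averaged, with errors obtained by propagation.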
# [2] = test system: RAW-Dual (murine macrophage reporter line); assay: IRF reporter (Lucia luciferase) activity fold change vs agonist alone; higher = enhanced IRF activity
# Outline: as §1
# [3] = test system: RAW-Dual (murine macrophage reporter line); assay: viability score (confluency relative to resting cells, overnight) (fraction); higher = more viable, active = viable (0.7 or more)
# Outline: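 RAW-Dual macrophages in 384-well plates were exposed overnight to compound at 10 μM final. Confluency was imaged with IncuCyte, and two confluency masks were generated with IncuCyte software over all imaged wells. The viability score is confluency expressed relative to resting cells. Compounds were called viable if both masks exceeded 70% of resting cells.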
# [4] = agonist: CpG ODN 1826 0.5 ug/mL
Compound,"NF-kB reporter [1, 4]",NF-kB reporter ([1]; agonist: LPS 0.1 ug/mL),NF-kB reporter ([1]; agonist: MPLA […]),IRF reporter ([2]; agonist: 3'3'-cGAMP 10 ug/mL),IRF reporter ([2]; agonist: LPS 0.1 ug/mL),IRF reporter ([2]; agonist: MPLA […]),viability score [3]
CCOC(=O)C1=C(C)NC(C)=C(C(=O)OC)C1c1cccc([N+](=O)[O-])c1 (centres undefined),0.706 ± 0.055,0.763 ± 0.088,0.859 ± 0.076,1.02 ± 0.049,1.44 ± 0.098,1.37 ± 0.11,0.985 (active)
CN1C(=O)C(=NNC(=O)COc2cccc(Br)c2)c2ccccc21,0.895 ± 0.06,0.978 ± 0.082,0.896 ± 0.054,0.954 ± 0.033,1.48 ± 0.16,1.16 ± 0.12,1.01 (active)
Cc1nc(-c2ccc(S(=O)(=O)N3C4CCC3CC(Oc3cccnc3)C4)cc2)co1 (centres undefined),1 ± 0.093,1.08 ± 0.086,0.94 ± 0.051,1.04 ± 0.077,1.14 ± 0.087,1 ± 0.092,1.01 (active)
O=C(CCCN1CC=C(n2c(=O)[nH]c3ccccc32)CC1)c1ccc(F)cc1,0.788 ± 0.06,0.828 ± 0.078,0.71 ± 0.069,0.975 ± 0.052,0.932 ± 0.15,1.21 ± 0.2,0.276 (inactive)
CN1CCN(C(CNC(=O)c2ccccc2Br)c2ccc(F)cc2)CC1 (centres undefined),0.878 ± 0.047,0.967 ± 0.12,0.944 ± 0.13,1.03 ± 0.053,1.06 ± 0.093,0.936 ± 0.34,1.01 (active)
O=C(NCC1CN(c2ccc(N3CCOCC3=O)cc2)C(=O)O1)c1ccc(Cl)s1 (centres undefined),1.36 ± 0.18,1.09 ± 0.41,0.984 ± 0.063,0.898 ± 0.031,1.21 ± 0.43,1.03 ± 0.08,1 (active)
COC(=O)C1=CN(CC2CCCO2)C=C(C(=O)OC)C1c1ccc(F)cc1 (centres undefined),1.06 ± 0.065,0.875 ± 0.069,1.22 ± 0.063,0.886 ± 0.062,0.95 ± 0.046,0.961 ± 0.13,0.996 (active)
O=C(Cn1cnc(-c2ccc(F)cc2)cc1=O)N1CCOCC1,0.891 ± 0.06,1.07 ± 0.13,1.18 ± 0.075,1.04 ± 0.047,1.3 ± 0.27,1.44 ± 0.45,0.99 (active)
Cc1cc(OCC(O)CN2CCCCC2C)cc(C)c1Cl.Cl (centres undefined),0.79 ± 0.15,0.97 ± 0.08,0.796 ± 0.048,0.955 ± 0.048,1.2 ± 0.17,1.25 ± 0.23,0.923 (active)
O=C(CC1Sc2ccccc2NC1=O)Nc1ccccc1Cl (centres undefined),1 ± 0.079,0.989 ± 0.067,1.01 ± 0.036,1.15 ± 0.21,1.04 ± 0.043,1.04 ± 0.15,1 (active)
CC1CCN(C2=NC(=O)C(=Cc3cccc4ccccc34)S2)CC1,1.06 ± 0.087,0.987 ± 0.076,0.954 ± 0.057,0.963 ± 0.05,1.54 ± 0.23,1.2 ± 0.18,1.01 (active)
Cc1cc(C)c(NC(=O)C2C3CCC4C(CCC32)C4(Cl)Cl)c(C)c1 (centres undefined),1.01 ± 0.11,1.03 ± 0.079,1.02 ± 0.062,1.03 ± 0.027,1.61 ± 0.14,1.1 ± 0.11,1.01 (active)
COc1nc(C)cnc1NS(=O)(=O)c1cccnc1-c1ccc(-c2nnco2)cc1,0.964 ± 0.21,0.98 ± 0.18,1 ± 0.09,0.852 ± 0.047,0.982 ± 0.26,1.06 ± 0.24,0.979 (active)
Cc1c(Cl)ccc2c1NC(C(=O)O)C1CC=CC21 (centres undefined),0.814 ± 0.045,1.05 ± 0.092,0.755 ± 0.063,0.615 ± 0.034,1.19 ± 0.091,1.13 ± 0.099,0.994 (active)
O=C(NN=Cc1c(O)ccc2ccccc12)c1ccccc1Br,1.43 ± 0.11,1.24 ± 0.091,1.14 ± 0.092,0.612 ± 0.1,1.05 ± 0.074,0.873 ± 0.057,0.989 (active)
O=C(c1ccc(Cl)cc1)N(c1ccccc1)C1C=CS(=O)(=O)C1 (centres undefined),0.99 ± 0.056,0.83 ± 0.051,0.823 ± 0.049,0.814 ± 0.031,1.1 ± 0.14,1.08 ± 0.2,0.981 (active)
O=C(OC1Cc2c(O)cc(O)cc2OC1c1cc(O)c(O)c(O)c1)c1cc(O)c(O)c(O)c1 (centres undefined),0.321 ± 0.094,1.04 ± 0.083,1.02 ± 0.092,0.822 ± 0.029,1.13 ± 0.22,1.06 ± 0.1,1.01 (active)
CC12CC3(C)CC(C)(C1)CC(C(=O)NC(C)(C)CO)(C2)C3,0.866 ± 0.067,0.867 ± 0.097,0.879 ± 0.09,0.996 ± 0.067,1.42 ± 0.096,1.52 ± 0.16,1 (active)
CCN(CC)C(=O)/C(C#N)=C/c1cc(O)c(O)c([N+](=O)[O-])c1,1.23 ± 0.23,1.08 ± 0.45,0.864 ± 0.055,0.905 ± 0.035,1.22 ± 0.43,1.11 ± 0.095,0.992 (active)
CNC(=O)[C@H](Cc1c[nH]c2ccccc12)NC(=O)[C@@H](CC(=O)NO)CC(C)C,1.1 ± 0.26,1.33 ± 0.074,1.07 ± 0.074,0.88 ± 0.035,1.07 ± 0.12,1.12 ± 0.12,0.995 (active)
Cc1c(N=Cc2cc([N+](=O)[O-])ccc2O)c(=O)n(-c2ccccc2)n1C,0.911 ± 0.055,0.995 ± 0.061,0.907 ± 0.089,0.917 ± 0.03,1.34 ± 0.15,1.18 ± 0.2,0.999 (active)
COc1ccc2c(c1)c(CC(=O)OCC(=O)O)c(C)n2C(=O)c1ccc(Cl)cc1,0.844 ± 0.16,1.06 ± 0.33,0.835 ± 0.053,0.938 ± 0.029,1.15 ± 0.25,1.07 ± 0.11,0.985 (active)
Br.CC(=O)c1cccc(Nc2nc(-c3c(C)nc4cc(C)ccn34)cs2)c1,0.774 ± 0.051,1.16 ± 0.087,1.62 ± 0.095,0.691 ± 0.13,1.17 ± 0.06,2.65 ± 0.53,0.25 (inactive)
CSc1ccc(C2Nc3ccccc3-c3nnc(SCc4ccc(C)cc4)nc3O2)cc1 (centres undefined),0.817 ± 0.094,0.952 ± 0.047,1.19 ± 0.1,0.877 ± 0.058,1.08 ± 0.091,1.18 ± 0.14,1.01 (active)
CCOC(=O)c1sc(NN=Cc2cccc(Cl)c2)nc1C,1.04 ± 0.12,1.06 ± 0.059,0.89 ± 0.053,0.849 ± 0.039,1.57 ± 0.23,1.18 ± 0.18,1.01 (active)
O=C(Cn1c(C(F)(F)F)nc2ccccc21)c1ccc(OC(F)F)cc1,0.916 ± 0.086,1.07 ± 0.084,0.884 ± 0.062,1.06 ± 0.061,1.3 ± 0.15,1.02 ± 0.072,1.01 (active)
Br.C=CCn1c(=N)n(CC(=O)c2cccc([N+](=O)[O-])c2)c2ccccc21,0.571 ± 0.058,0.997 ± 0.057,0.905 ± 0.062,1.13 ± 0.064,1.16 ± 0.099,0.973 ± 0.2,1.01 (active)
